# Assay outcomes deposited in PubChem BioAssay by several laboratories.
# In the library only some 2.5% were active in any assay of this set; here they are far more common.
# ANO1 block: inhibitors of mouse TMEM16A calcium-activated chloride channel; Q8BHY3; HEK293 TMEM16A/YFP iodide influx fluorescence, ionomycin; normalized B-score (activity score, 25-100; higher = stronger inhibition) at 10 µM; actives 1.2% (n = 310,000);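 active = ratio plate-corrected score three or more library SD toward inhibition, starting fluorescence score within five deviations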;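 note: score derived from kinetic fluorescence span divided by baseline fluorescence per well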
# Target sequence (Q8BHY3 whole entry, looked up): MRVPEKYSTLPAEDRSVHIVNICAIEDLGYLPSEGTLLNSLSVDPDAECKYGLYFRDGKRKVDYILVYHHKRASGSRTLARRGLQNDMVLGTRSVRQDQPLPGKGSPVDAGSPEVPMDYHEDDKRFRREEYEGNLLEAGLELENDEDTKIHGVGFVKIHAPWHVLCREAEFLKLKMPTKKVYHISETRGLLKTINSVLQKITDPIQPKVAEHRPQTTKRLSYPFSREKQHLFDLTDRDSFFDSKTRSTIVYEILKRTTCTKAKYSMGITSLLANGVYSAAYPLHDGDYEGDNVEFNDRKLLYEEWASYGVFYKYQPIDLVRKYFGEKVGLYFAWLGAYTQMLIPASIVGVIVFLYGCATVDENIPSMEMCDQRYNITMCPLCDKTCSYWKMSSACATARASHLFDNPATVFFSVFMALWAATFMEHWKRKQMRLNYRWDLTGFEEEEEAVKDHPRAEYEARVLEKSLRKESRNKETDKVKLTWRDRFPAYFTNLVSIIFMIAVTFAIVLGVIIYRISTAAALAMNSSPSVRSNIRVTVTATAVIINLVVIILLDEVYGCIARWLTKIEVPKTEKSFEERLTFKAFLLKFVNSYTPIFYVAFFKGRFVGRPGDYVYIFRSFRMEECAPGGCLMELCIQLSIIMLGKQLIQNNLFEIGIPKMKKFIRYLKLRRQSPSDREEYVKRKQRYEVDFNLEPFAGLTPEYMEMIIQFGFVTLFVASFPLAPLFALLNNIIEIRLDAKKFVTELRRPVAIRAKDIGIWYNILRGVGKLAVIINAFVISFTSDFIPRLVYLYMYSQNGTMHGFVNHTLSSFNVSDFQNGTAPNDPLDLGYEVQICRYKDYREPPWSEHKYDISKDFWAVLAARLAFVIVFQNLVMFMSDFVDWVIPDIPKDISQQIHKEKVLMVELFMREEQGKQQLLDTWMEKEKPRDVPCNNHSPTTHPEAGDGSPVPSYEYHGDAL
# TMEM16A act: activates or potentiates the mouse TMEM16A chloride channel; actives 0.3% (n = 340,000); Q8BHY3; B-score at 10 µM; HEK293 TMEM16A/YFP-H148Q/I152L, iodide quench fluorescence; stronger effect = lower value;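 active = fluorescence-ratio B-score plate-corrected deviation score at least 3 library SD below zero, with starting fluorescence score within 5 deviations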;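 note: channel opened by trigger with iodide after compound preincubation; score built on the fluorescence ratio of max minus min over baseline; more negative score means more quench and so TMEM16A activation or potentiation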
# aSyn UTR inh: 5' untranslated region of α-synuclein, MLPCN primary screen; inhibition, % (tested at 7.5 µM); actives 0.82% (n = 300,000); alpha-synuclein 5'UTR reporter, inhibitor activity; in the data active = inhibition above about 60%;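 note: H4 neuroglioblastoma cells stably carrying SNCA 5'UTR luciferase fusion; 0% = DMSO wells and 100% = positive control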
# KLF5 inh: inhibitors of KLF5 expression. DLD-1 KLF5 promoter-luciferase reporter, luminescence. inhibition, % at 5 µM. actives 0.23% (n = 290,000);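 active = inhibition above a per-plate limit of that plate's mean compound inhibition plus 3 SD, cut at about 60% in these data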;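 note: 0% = DMSO wells and 100% = LY294002 at 200 µM; higher means less KLF5 promoter-driven luciferase light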
# Jurkat NFkB inh: lowers PMA/ionomycin-induced NF-kB signal in Jurkat cells. PMA/ionomycin-induced NF-kB luciferase reporter, luminescence. inhibition, % at 4 µM. actives 0.53% (n = 330,000). AID 435003; in the data active = inhibition above about 50%
# 697 NFkB inh: inhibitors of the PMA/ionomycin-induced NF-kB reporter in 697 B cells; actives 0.33% (n = 330,000); inhibition, % at 4 µM; 697 B-cell NF-kB luciferase reporter, 16 h; AID 435022; in the data active = inhibition above about 35%
# * marks the source's active call; other numbers are inactive results; i = inactive; . = no result shown.
SMILES,ANO1 block,TMEM16A act,aSyn UTR inh,KLF5 inh,Jurkat NFkB inh,697 NFkB inh
COc1ccc(OCC(=O)C2CC2)c(C#N)c1,i,i,-78,-14,-52,-5
Cc1cccc(CN2C(=O)/C(=C\c3ccc(C(=O)NCCCN4CCN(C)CC4)cc3)Oc3ccccc32)c1,i,i,95*,-31,40,-12
COc1ccccc1-c1cc(-c2ccc(C)cc2)nc(SCc2nnc(-c3ccccc3)o2)c1C#N,i,i,25,-19,4,6
Cc1cc(NC(=O)/C(C#N)=C\c2ccc(-c3ccc(SC(F)F)cc3)o2)n(-c2ccccc2)n1,.,i,.,.,.,.
Cc1ccc(Cl)cc1N1CCN(C2CCCCC2NS(=O)(=O)c2ccccc2)CC1 (stereo unspecified),i,-9.7*,-1,-2,5,-27
Cc1ccc(S(=O)(=O)NCc2c(Cl)cccc2Oc2ccccc2)cc1,100*,i,19,12,7,9
CCCCC(=O)NC(c1ccc([N+](=O)[O-])cc1)c1c(O)ccc2ccccc12 (stereo unspecified),100*,i,30,-12,20,-26
C/C(=N\NC(=O)CCCNc1ccc(C)cc1)c1ccccn1,i,i,78*,-30,-7,12
S=C(Nc1ccccc1)N1CCc2ccccc21,i,i,-45,-31,-7,-24
CC(C)(C)C(=O)N1CCN(c2nc3ccc(Cl)cc3s2)CC1,i,i,-237,-160,-52,-143
Cc1ccc(S(=O)(=O)N2[C@@H](c3ccc(Cl)cc3)C(C(=O)O)=CC[C@H]2c2ccc(Cl)c(Cl)c2)cc1,100*,i,.,.,-18,-29
CCOC(=O)N1CCN(S(=O)(=O)c2ccc(C(=O)NNc3nc4ccc(Cl)cc4s3)cc2)CC1,i,i,67*,-11,1,-7
COc1cccc(C2Nc3ccccc3C(=O)N2Cc2ccccc2)c1 (stereo unspecified),i,i,79*,.,-33,-23
CCOc1ccc([C@@H]2CC=C(C(=O)O)[C@H](c3cccc(Cl)c3)N2S(=O)(=O)c2ccc(C)cc2)cc1,i,-6.9*,.,.,20,12
Cc1ccc(C(=O)N(Cc2nc(-c3ccc(C)cc3)no2)C(C)C)cc1,i,i,-14,15,3,-6
O=C(O)CCC1c2cc3c4cc2OC2Oc5cc6c(cc51)C(CCC(=O)O)c1cc5c7cc1OC(O6)c1cc6cc(c1)Oc1cc(cc(C(=O)O)c1)Oc1cc8cc(c1)C(Oc1cc(c(cc1C5CCC(=O)O)C3CCC(=O)O)OC(O4)c1cc(cc(c1)Oc1cc(cc(C(=O)O)c1)O8)Oc1cc(cc(C(=O)O)c1)Oc1cc(cc2c1)Oc1cc(cc(C(=O)O)c1)O6)O7 (stereo unspecified),25*,.,-7,.,14,0
O=C1CCCN1C(=O)CSc1ncnc2sccc12,.,i,.,.,17,-8
Cc1ccc(S(=O)(=O)C2(C(=O)N3CCCC(C)C3)CC2)cc1 (stereo unspecified),25*,i,10,-22,-6,-1
Cc1csc2c(N3CCN(C(=O)NC(C)(C)C)CC3)ncnc12,i,i,-18,12,8,-9
COCCCNC(=O)c1ccccc1Oc1ccccc1,i,i,4,5,7,3
COc1ccc(-c2oc3cc(OC)c(O)c(OC)c3c(=O)c2OC)cc1O,i,i,65*,-25,-4,15
CCCCC(=O)NC(c1cccc([N+](=O)[O-])c1)c1ccc2cccnc2c1O (stereo unspecified),.,i,.,.,.,.
Cc1ccc2[nH]cc(/C=C/c3cc[n+](C)cc3)c2c1,i,i,65*,9,28,-5
C=CCOc1ccc(C2C(C(=O)c3ccco3)=C(O)C(=O)N2c2nnc(C)s2)cc1 (stereo unspecified),i,-8.9*,-12,-33,-22,4
COc1ccc(N=C2SC(CC(=O)Nc3ccccc3)C(=O)N2Cc2ccccn2)cc1 (stereo unspecified),i,-5.8*,-14,-4,1,13
SMILES,ANO1 block,TMEM16A act,aSyn UTR inh,KLF5 inh,Jurkat NFkB inh,697 NFkB inh
NC(=O)c1c(NC(=O)CN2CCN(S(=O)(=O)c3ccccc3)CC2)sc2c1CCC2,i,i,-11,.,-1,-5
CCc1c(C)c(C#N)c2nc3ccccc3n2c1N(C)C,i,i,.,3,-9,-10
CCOc1ccc(NC(=O)c2ccccc2NS(=O)(=O)c2ccc(F)cc2)c([N+](=O)[O-])c1,25*,i,-2,1,-11,-23
CC(C)CCNS(=O)(=O)c1cc2c3c(c1)CCN3C(=O)CC2,i,i,9,-20,3,10
C#CCOCCOCCOCCNc1nc(N2CCN(C(=O)CCCCCCCCCCNC(=O)[C@H](CO)n3cc(CCCSC)nn3)CC2)nc(N2CCN(C(=O)CCCCCCCCCCNC(=O)[C@H](CCCN=C(N)N)n3cc(C[C@@H](C)CC)nn3)CC2)n1,25*,-32*,.,.,5,-1
O=C(CSc1nnc2n(C3CCCC3)c(=O)c3ccccc3n12)N1CCCCCC1,i,i,-7,-16,-1,26
COCCn1c(N)c(C(=O)c2cccc(S(=O)(=O)N3CCCCCC3)c2)c(=O)[nH]c1=O,.,i,.,.,9,16
O=C(Cn1ncc2c3ccccc3n(Cc3ccccc3F)c2c1=O)NCCCN1CCCC1=O,i,-5.2*,-7,-23,-8,-14
O=C(c1cc(C2CC2)nc2ccc(Br)cc12)N1N=C(C(F)F)CC1(O)C(F)F (stereo unspecified),100*,i,-6,-30,9,21
CCOC(=O)c1c(C)[nH]c(C(=O)OCc2csc(CC(=O)Nc3ccccc3C)n2)c1C,i,i,-2,.,-3,4
NC(=O)C1(N2CCCCC2)CCN(C(=O)Nc2ccccc2C(F)(F)F)CC1,100*,.,13,-15,8,-27
Clc1ccc(-c2csc(N3CCC(c4ccccc4)C3)n2)cc1 (stereo unspecified),i,i,-226,1,-74,-101
CN(C)CCCNC(=S)NCC(c1ccc(Cl)cc1Cl)c1c[nH]c2ccccc12 (stereo unspecified),i,i,111*,-37,-9,16
C/C(=N\NC(=O)c1cc2ccccc2cc1O)c1ccccn1,i,i,88*,27,-7,-183
CN1C[C@@H]2[C@@H]3C(=O)N(C)C(=O)[C@@H]3[C@](C)(C1=O)N2C(=O)c1ccccc1,.,i,.,.,.,.
CC(O)[C@H](NC(=O)C1(c2ccccc2)CCN(C(=O)OC(C)(C)C)CC1)C(=O)O (stereo partly specified),i,i,-8,7,-11,9
COc1ccc(/C=C/C(=O)NC(=S)NNC(=O)c2cccnc2)cc1,i,i,0,-68,0,-17
N#Cc1c(C(F)(F)F)cc(-c2cccs2)nc1SCc1cccnc1,i,i,1,-10,31,-71
O=C(CCc1ccccc1)NCc1ccncc1,i,i,-5,-47,8,-1
CC(=O)c1ccc(N2CCN(C(=O)Nc3ccc(F)cc3)CC2)cc1,i,i,8,-6,18,-20
